According to paper PMC5700166:
Residue numbers refer to the chain shown, from its start.

Assays:
Experiment in all cases: protein-binding microarray (PBM); PBM: ~300 nM protein, 6 mM HEPES pH 7.8, 80 mM KCl, 0.5 mM EDTA, 0.5 mM EGTA, 6% glycerol, 35 ng/ul poly-dIdC, 1% milk, 1 h, room temperature; Ap Aiptasia and Nv Nematostella (sea anemones) / Co Capsaspora / Aq Amphimedon (sponge) / Dm Drosophila / Hu human; RHD is the Rel homology domain; high values mean tight binding
Settings in all cases: dsDNA, one strand shown
GST-Ap-NF-kB RHD = molecular target: T1, GST-Ap-NF-kB RHD (Exaiptasia pallida (Aiptasia), UniProt A0A913YAJ5 2-422)
T1 sequence: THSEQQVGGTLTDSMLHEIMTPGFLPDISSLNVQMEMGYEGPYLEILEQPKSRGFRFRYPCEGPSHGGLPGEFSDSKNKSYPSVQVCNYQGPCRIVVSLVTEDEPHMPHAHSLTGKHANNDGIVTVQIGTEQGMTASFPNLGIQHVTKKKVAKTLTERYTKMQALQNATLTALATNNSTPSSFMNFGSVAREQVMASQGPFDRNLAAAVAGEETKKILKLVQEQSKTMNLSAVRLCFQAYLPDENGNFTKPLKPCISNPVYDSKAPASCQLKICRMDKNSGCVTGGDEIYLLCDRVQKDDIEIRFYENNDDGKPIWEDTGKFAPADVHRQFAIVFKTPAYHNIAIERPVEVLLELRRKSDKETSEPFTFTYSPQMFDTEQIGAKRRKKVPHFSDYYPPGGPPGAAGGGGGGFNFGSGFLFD

[1] = molecular target: T2, GST-Nv-NF-kB (Cys allele) (Nematostella vectensis, UniProt E5G601 2-411)
T2 sequence: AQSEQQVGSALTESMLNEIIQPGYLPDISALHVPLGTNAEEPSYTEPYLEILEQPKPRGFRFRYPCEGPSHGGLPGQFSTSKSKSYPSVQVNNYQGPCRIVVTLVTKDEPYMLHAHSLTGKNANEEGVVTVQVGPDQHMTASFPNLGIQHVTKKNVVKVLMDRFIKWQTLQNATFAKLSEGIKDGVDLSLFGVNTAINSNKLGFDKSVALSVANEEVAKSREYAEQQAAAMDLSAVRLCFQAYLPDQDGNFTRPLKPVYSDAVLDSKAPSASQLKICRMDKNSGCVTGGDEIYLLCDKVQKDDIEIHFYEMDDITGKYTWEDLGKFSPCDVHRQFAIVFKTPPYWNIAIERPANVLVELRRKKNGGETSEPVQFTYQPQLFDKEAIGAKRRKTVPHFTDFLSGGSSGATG

[2] = molecular target: T3, GST-Nv-NF-kB (Ser allele) (Nematostella vectensis, UniProt A7UNT2 2-411)
T3 sequence: T2 sequence with Q21R, C66S, S207N, E215Q, V217A, E225K, A268E, D399E

GST-Co-NF-kB = molecular target: T4, GST-Co-NF-kB (Capsaspora owczarzaki, UniProt F1ARL5 200-546)
T4 sequence: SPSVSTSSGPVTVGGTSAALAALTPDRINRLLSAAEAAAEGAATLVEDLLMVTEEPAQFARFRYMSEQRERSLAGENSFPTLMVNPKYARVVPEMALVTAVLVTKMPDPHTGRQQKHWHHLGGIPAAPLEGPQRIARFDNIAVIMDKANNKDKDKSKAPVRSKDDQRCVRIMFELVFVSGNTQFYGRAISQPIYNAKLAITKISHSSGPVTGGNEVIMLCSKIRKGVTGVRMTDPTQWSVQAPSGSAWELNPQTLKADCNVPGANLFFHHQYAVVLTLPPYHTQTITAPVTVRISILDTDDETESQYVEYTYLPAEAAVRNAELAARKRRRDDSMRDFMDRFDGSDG

GST-Dm-Relish = molecular target: T5, GST-Dm-Relish (Drosophila melanogaster, UniProt Q94527 99-473)
T5 sequence: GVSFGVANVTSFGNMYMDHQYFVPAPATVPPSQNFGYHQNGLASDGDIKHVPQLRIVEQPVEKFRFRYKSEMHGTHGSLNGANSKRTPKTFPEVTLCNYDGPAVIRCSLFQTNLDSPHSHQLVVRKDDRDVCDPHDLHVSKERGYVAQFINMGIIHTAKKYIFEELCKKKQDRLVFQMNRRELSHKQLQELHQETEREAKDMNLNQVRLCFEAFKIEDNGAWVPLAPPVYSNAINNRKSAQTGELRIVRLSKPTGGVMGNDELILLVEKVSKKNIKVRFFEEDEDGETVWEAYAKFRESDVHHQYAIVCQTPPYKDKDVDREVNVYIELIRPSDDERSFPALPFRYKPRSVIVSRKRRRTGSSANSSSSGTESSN

GST-Aq-NF-kB = molecular target: T6, GST-Aq-NF-kB (Amphimedon queenslandica, UniProt A9Y5G7 2-389)
T6 sequence: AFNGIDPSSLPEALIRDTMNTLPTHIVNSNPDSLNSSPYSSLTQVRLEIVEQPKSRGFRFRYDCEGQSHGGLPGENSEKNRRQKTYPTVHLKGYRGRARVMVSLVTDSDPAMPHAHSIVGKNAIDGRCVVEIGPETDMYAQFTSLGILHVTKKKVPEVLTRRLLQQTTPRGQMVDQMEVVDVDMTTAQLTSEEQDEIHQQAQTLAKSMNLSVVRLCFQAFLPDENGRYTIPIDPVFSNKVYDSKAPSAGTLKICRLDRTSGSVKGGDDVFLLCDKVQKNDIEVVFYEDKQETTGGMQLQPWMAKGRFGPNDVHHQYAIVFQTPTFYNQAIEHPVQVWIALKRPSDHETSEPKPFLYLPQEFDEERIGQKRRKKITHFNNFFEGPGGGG

GST-Hu-p50 = GST-Hu-p50 (Homo sapiens, UniProt P19838 7-356)
Chain of GST-Hu-p50 (P19838 7-356): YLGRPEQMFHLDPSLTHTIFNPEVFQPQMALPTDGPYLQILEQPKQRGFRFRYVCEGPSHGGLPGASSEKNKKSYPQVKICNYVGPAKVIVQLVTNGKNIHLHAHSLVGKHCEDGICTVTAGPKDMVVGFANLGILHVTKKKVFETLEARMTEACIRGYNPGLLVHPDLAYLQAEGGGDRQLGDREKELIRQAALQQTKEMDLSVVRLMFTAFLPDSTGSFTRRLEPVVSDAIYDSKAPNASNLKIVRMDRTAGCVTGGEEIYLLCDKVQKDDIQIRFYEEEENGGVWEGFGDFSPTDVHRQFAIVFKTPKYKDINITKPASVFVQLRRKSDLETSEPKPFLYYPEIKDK

| Sequence | binding signal (GST-Ap-NF-kB RHD) | binding signal [1] | binding signal [2] | binding signal (GST-Co-NF-kB) | binding signal (GST-Dm-Relish) | binding signal (GST-Aq-NF-kB) | binding signal (GST-Hu-p50) |
| --- | --- | --- | --- | --- | --- | --- | --- |
| CCGATTAACATCAAGATTCCCCCTGATGTTAATCGGGTCTTGATTCGCTTGACGCTGCTG | 8.66 z-score | 9.42 z-score | 10.6 z-score | 9.18 z-score | 7.1 z-score | 7.31 z-score | 7.32 z-score |
| CCGATTAACATCAAATTCCCCCTTGATGTTAATCGGGTCTTGATTCGCTTGACGCTGCTG | 9.34 z-score | 10.3 z-score | 11 z-score | 8.93 z-score | 8.62 z-score | 8.5 z-score | 8.06 z-score |
| CCGATTAACATCAGGGGAATACCTGATGTTAATCGGGTCTTGATTCGCTTGACGCTGCTG | 9.84 z-score | 11.8 z-score | 10.1 z-score | 5.97 z-score | 9.67 z-score | 10.5 z-score | 6.93 z-score |
| CCGATTAACATCAGGGGATGCACTGATGTTAATCGGGTCTTGATTCGCTTGACGCTGCTG | 4.3 z-score | 4.83 z-score | 6.02 z-score | 2.97 z-score | 9.57 z-score | 5.85 z-score | 4.77 z-score |
| CCGATTAACATCACCCGCCCCCCTGATGTTAATCGGGTCTTGATTCGCTTGACGCTGCTG | 4.08 z-score | 4.08 z-score | 2.95 z-score | 4.02 z-score | 4.78 z-score | 4.22 z-score | 3.85 z-score |
| CCGATTAACATCACTAAATCCCCTGATGTTAATCGGGTCTTGATTCGCTTGACGCTGCTG | 6.91 z-score | 7.06 z-score | 9.63 z-score | 3.45 z-score | 6.49 z-score | 5.34 z-score | 6.6 z-score |
| CCGATTAACATCAAAGGACCCCCTGATGTTAATCGGGTCTTGATTCGCTTGACGCTGCTG | 4.81 z-score | 2.82 z-score | 3.92 z-score | 2.19 z-score | 4.18 z-score | 3.79 z-score | 3.2 z-score |
| CCGATTAACATCAAAAACTCCCCTGATGTTAATCGGGTCTTGATTCGCTTGACGCTGCTG | 9.29 z-score | 8.96 z-score | 9.57 z-score | 6.91 z-score | 8.62 z-score | 8.06 z-score | 6.46 z-score |
| CCGATTAACATCACAAATTACCCTGATGTTAATCGGGTCTTGATTCGCTTGACGCTGCTG | 3.66 z-score | 5.32 z-score | 5.44 z-score | 3.35 z-score | 3.01 z-score | 4.95 z-score | 4.07 z-score |
| CCGATTAACATCAAAACCTCCCCTGATGTTAATCGGGTCTTGATTCGCTTGACGCTGCTG | 5.96 z-score | 5.34 z-score | 7 z-score | 6.47 z-score | 3.36 z-score | 4.96 z-score | 4.55 z-score |
| CCGATTAACATCAAGGGGTTCCCTGATGTTAATCGGGTCTTGATTCGCTTGACGCTGCTG | 4.99 z-score | 3.32 z-score | 2.15 z-score | 2.13 z-score | 9.46 z-score | 5.11 z-score | 3.25 z-score |
| CCGATTAACATCAGGGGAAATAATGATGTTAATCGGGTCTTGATTCGCTTGACGCTGCTG | 6.88 z-score | 8.65 z-score | 11.6 z-score | 9 z-score | 5.53 z-score | 5.68 z-score | 6.58 z-score |
| CCGATTAACATCAAAAATTACCCTGATGTTAATCGGGTCTTGATTCGCTTGACGCTGCTG | 4.2 z-score | 7.43 z-score | 7.03 z-score | 4.09 z-score | 6.42 z-score | 6.93 z-score | 5.22 z-score |
| CCGATTAACATCAAACGCCCCCCTGATGTTAATCGGGTCTTGATTCGCTTGACGCTGCTG | 4.79 z-score | 4.46 z-score | 3.85 z-score | 3.84 z-score | 4.9 z-score | 5.57 z-score | 5.03 z-score |
| CCGATTAACATCAGGGGATGTACTGATGTTAATCGGGTCTTGATTCGCTTGACGCTGCTG | 4.43 z-score | 4.79 z-score | 5.58 z-score | 3.02 z-score | 9.92 z-score | 5.33 z-score | 4.4 z-score |
| CCGATTAACATCAGGGAATTACCTGATGTTAATCGGGTCTTGATTCGCTTGACGCTGCTG | 8.44 z-score | 9.55 z-score | 9.14 z-score | 5.01 z-score | 8.83 z-score | 9.49 z-score | 5.8 z-score |
| CCGATTAACATCAGAAATATCCCTGATGTTAATCGGGTCTTGATTCGCTTGACGCTGCTG | 2.4 z-score | 2.67 z-score | 2.09 z-score | 1.62 z-score | 3.52 z-score | 4.26 z-score | 3.17 z-score |
| CCGATTAACATCAGTTTTCCCCATGATGTTAATCGGGTCTTGATTCGCTTGACGCTGCTG | 6.49 z-score | 7.03 z-score | 9.09 z-score | 9.45 z-score | 3.42 z-score | 4.82 z-score | 5.76 z-score |
| CCGATTAACATCACTGAAATCCCTGATGTTAATCGGGTCTTGATTCGCTTGACGCTGCTG | 2.61 z-score | 2.29 z-score | 1.72 z-score | 1.34 z-score | 3.35 z-score | 2.54 z-score | 1.71 z-score |
| CCGATTAACATCAGGGGAGTTACTGATGTTAATCGGGTCTTGATTCGCTTGACGCTGCTG | 5.46 z-score | 4.25 z-score | 4.83 z-score | 3.43 z-score | 7.83 z-score | 5.17 z-score | 4.45 z-score |
| CCGATTAACATCAGGGAATAACCTGATGTTAATCGGGTCTTGATTCGCTTGACGCTGCTG | 4.4 z-score | 6.79 z-score | 6.75 z-score | 2.13 z-score | 8.23 z-score | 7.2 z-score | 5.21 z-score |
| CCGATTAACATCACGGGGGAAACTGATGTTAATCGGGTCTTGATTCGCTTGACGCTGCTG | 7.25 z-score | 5.82 z-score | 8.94 z-score | 12.2 z-score | 3.91 z-score | 4.97 z-score | 6.34 z-score |
| CCGATTAACATCACTATTTCCCCTGATGTTAATCGGGTCTTGATTCGCTTGACGCTGCTG | 6.35 z-score | 7.42 z-score | 9.8 z-score | 8.77 z-score | 3.62 z-score | 4.85 z-score | 6.08 z-score |
| CCGATTAACATCACCATTTCCCCTGATGTTAATCGGGTCTTGATTCGCTTGACGCTGCTG | 5.75 z-score | 6.95 z-score | 9.62 z-score | 6.17 z-score | 2.11 z-score | 4.32 z-score | 5.3 z-score |
